Experimental data taken from the supplement of paper PMC10849652.
Targets with a hit are over-represented here; the source holds about 7,900 in all. About 0.6% of all pairs of compound and target were hits. A number with no mark means an inactive call.

Key:
Assay in all cases: log2 fold change, soluble protein after heating vs DMSO (PISA); higher = thermal stabilisation; K562 cells, 10 uM, 30 min; active = over 0.2 and 3.5 SD of the protein, either way, in both replicates (recomputed)
[1] = compound: NC(=O)Nc1cc(-c2cccc(F)c2)sc1C(=O)N[C@H]1CCCNC1
How it was run: (§1)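 Thermal stability values are relative to control samples and come from duplicates. They are expressed as log2 fold changes. For measurement, K562 cells (2×10^6 cells/mL) received 10 μM compound for 30 min, and aliquots were heated for 3 min over 48°C-58°C, pooled, and extracted at 4°C in PBS with 0.5% NP-40. Soluble protein, the supernatant after 21,000xg for 90 min, was quantified by TMTpro 16plex LC-MS/MS with equalised channel sums.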

[2] = compound: NC(=O)c1cnc(N[C@@H]2CCCC[C@@H]2N)nc1Nc1cccc(-n2nccn2)c1
How it was run: as §1

[3] = compound: NC1(c2ccc(-c3nc4ccn5c(=O)[nH]nc5c4cc3-c3ccccc3)cc2)CCC1
How it was run: as §1

[4] = compound: NCC(=O)Nc1ccc(-n2nc(C(F)(F)F)cc2-c2ccc3c(ccc4ccccc43)c2)cc1
How it was run: as §1

entinostat = compound: Nc1ccccc1NC(=O)c1ccc(CNC(=O)OCc2cccnc2)cc1 [entinostat]
How it was run: as §1

vorinostat = compound: O=C(CCCCCCC(=O)Nc1ccccc1)NO [vorinostat]
How it was run: as §1

citarinostat = compound: O=C(CCCCCCNC(=O)c1cnc(N(c2ccccc2)c2ccccc2Cl)nc1)NO [citarinostat]
How it was run: as §1

silmitasertib = compound: O=C(O)c1ccc2c(c1)nc(Nc1cccc(Cl)c1)c1ccncc12 [silmitasertib]
How it was run: as §1

[5] = compound: O=C1NC(=O)C(c2cnc3ccccn23)=C1c1cn2c3c(cc(F)cc13)CN(C(=O)N1CCCCC1)CC2
How it was run: as §1

[6] = compound: c1cc(OCCN2CCCCC2)cc(-c2n[nH]c3ccc(-c4nnc[nH]4)cc23)c1
How it was run: as §1

Sequence of UniProt Q14151 (Q14151 whole entry, looked up): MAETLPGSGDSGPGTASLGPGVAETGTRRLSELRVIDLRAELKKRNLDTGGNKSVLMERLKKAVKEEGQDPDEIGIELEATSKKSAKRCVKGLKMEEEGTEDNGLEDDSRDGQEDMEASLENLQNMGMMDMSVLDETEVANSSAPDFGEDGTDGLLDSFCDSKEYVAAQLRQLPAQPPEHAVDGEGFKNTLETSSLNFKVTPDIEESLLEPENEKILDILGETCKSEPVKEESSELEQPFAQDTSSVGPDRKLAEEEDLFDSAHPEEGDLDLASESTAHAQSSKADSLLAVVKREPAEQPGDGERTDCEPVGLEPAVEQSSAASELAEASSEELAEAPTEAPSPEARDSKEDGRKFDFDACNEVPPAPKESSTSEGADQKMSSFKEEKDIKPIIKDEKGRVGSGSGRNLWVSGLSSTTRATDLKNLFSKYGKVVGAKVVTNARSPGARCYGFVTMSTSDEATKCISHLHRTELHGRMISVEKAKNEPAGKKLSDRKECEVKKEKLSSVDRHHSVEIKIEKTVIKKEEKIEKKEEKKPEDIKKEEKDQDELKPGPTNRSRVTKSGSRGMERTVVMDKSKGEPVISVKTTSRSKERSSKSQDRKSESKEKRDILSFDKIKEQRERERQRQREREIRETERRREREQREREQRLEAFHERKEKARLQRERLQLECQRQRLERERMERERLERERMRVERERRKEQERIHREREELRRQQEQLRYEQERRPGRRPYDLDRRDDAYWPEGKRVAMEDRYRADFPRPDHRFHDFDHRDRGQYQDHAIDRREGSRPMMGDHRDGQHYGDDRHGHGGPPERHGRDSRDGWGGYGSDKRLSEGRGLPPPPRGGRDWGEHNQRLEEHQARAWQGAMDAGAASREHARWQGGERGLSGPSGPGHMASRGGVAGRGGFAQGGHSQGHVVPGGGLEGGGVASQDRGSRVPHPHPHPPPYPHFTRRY
Sequence of UniProt O75446 (O75446 whole entry, looked up): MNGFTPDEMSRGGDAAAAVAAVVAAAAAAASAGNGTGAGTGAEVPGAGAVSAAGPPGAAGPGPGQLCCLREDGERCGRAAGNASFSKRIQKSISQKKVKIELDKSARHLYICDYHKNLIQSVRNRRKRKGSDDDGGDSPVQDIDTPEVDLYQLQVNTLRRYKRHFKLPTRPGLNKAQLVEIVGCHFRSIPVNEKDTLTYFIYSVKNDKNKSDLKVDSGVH
Sequence of UniProt Q8NBN7 (Q8NBN7 whole entry, looked up): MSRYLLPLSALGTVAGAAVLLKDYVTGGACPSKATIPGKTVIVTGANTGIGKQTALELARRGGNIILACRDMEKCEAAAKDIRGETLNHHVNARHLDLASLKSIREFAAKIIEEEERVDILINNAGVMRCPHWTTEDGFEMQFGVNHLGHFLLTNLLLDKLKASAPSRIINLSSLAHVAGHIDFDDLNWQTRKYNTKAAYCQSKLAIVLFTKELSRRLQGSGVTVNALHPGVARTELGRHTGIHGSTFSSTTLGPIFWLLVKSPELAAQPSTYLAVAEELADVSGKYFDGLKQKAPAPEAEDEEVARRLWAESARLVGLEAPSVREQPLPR
Sequence of UniProt Q9BWJ5 (Q9BWJ5 whole entry, looked up): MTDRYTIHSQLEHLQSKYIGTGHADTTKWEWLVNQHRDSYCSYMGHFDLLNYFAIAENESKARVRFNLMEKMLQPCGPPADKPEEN
Sequence of UniProt Q15050 (Q15050 whole entry, looked up): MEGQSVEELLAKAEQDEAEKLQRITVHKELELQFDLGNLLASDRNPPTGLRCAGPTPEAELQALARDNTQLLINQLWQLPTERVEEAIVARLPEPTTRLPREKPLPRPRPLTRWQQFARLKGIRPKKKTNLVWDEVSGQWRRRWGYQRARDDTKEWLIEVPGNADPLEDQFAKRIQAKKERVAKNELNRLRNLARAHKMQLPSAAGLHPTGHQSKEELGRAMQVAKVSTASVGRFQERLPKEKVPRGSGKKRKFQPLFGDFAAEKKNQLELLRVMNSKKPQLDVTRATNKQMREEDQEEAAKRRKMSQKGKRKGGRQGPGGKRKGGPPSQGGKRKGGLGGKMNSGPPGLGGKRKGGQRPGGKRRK
Sequence of UniProt O00767 (O00767 whole entry, looked up): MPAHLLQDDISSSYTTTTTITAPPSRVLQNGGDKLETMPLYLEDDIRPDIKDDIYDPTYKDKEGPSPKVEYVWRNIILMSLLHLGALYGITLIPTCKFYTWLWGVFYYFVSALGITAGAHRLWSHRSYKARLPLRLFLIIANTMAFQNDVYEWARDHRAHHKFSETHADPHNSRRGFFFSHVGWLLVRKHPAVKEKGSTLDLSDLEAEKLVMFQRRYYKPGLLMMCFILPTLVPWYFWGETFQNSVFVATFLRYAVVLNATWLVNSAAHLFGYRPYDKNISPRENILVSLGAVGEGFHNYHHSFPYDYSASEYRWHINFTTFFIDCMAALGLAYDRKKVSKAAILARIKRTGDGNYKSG
Sequence of UniProt Q04864 (Q04864 whole entry, looked up): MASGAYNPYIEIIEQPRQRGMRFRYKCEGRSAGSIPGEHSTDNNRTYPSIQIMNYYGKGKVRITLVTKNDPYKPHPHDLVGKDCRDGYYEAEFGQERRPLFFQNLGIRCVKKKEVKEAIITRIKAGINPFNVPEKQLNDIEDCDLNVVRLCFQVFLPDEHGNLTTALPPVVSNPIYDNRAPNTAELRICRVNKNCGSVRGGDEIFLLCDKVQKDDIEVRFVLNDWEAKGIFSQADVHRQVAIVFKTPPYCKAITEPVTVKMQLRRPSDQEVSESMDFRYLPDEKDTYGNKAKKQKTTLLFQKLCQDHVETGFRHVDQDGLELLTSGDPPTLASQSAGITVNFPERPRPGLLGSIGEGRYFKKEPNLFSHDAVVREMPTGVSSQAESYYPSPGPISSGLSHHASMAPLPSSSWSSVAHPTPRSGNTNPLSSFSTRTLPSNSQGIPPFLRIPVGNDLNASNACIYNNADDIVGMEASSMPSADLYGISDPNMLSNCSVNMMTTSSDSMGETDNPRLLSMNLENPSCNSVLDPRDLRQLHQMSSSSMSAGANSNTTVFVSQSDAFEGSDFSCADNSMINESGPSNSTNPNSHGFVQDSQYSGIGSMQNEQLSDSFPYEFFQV
Sequence of UniProt P41440 (P41440 whole entry, looked up): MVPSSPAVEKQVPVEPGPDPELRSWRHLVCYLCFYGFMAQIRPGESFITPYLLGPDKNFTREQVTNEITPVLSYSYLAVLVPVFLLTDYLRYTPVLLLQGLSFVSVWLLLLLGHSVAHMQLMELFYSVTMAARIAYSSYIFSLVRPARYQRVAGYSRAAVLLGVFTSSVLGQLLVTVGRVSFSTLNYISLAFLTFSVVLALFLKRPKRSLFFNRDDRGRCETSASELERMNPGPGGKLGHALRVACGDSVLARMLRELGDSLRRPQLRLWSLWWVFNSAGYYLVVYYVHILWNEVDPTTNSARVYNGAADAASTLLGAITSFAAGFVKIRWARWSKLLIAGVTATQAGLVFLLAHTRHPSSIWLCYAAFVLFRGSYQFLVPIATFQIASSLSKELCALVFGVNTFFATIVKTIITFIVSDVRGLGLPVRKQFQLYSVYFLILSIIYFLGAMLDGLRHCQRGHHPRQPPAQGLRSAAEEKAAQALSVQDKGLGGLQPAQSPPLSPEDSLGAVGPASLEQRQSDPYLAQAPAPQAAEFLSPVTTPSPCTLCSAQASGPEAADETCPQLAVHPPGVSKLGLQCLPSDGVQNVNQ
Sequence of UniProt Q06609 (Q06609 whole entry, looked up): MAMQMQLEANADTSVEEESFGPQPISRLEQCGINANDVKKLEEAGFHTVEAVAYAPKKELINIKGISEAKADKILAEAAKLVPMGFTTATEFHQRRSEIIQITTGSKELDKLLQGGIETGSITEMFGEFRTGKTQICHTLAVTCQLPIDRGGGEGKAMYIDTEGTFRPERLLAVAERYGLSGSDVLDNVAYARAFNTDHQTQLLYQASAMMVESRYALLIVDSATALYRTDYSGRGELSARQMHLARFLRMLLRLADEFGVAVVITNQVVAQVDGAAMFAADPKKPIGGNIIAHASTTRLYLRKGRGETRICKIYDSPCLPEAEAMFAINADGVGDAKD
Sequence of UniProt Q7L099 (Q7L099 whole entry, looked up): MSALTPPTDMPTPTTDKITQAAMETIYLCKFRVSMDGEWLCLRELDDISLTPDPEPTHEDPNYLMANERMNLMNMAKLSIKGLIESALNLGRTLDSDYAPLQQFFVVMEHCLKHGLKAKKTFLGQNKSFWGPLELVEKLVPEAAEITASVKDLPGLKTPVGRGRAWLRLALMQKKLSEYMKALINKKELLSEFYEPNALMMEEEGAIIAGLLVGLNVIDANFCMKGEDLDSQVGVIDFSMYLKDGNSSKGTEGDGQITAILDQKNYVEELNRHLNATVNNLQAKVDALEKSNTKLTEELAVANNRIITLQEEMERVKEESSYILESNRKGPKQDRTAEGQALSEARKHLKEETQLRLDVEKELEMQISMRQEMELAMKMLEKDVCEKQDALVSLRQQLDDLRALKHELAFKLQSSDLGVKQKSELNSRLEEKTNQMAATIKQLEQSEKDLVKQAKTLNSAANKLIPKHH
Sequence of UniProt Q6NUM9 (Q6NUM9 whole entry, looked up): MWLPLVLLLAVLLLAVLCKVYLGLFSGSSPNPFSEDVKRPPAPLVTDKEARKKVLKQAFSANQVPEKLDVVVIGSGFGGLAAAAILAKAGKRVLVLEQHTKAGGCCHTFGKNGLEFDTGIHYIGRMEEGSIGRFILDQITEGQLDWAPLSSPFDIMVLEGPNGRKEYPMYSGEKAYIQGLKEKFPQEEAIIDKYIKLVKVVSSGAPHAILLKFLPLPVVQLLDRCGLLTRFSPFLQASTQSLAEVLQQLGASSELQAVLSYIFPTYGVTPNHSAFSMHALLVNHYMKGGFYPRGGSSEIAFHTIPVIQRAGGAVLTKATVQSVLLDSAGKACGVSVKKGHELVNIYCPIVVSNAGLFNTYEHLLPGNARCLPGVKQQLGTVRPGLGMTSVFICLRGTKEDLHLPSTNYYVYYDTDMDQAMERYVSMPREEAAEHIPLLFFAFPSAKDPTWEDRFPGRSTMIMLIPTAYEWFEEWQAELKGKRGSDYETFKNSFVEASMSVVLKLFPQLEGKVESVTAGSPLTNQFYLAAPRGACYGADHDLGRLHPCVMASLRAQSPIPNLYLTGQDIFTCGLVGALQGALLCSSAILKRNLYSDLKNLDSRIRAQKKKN

Row | Target | log2 fold change [1] | log2 fold change [2] | log2 fold change [3] | log2 fold change [4] | log2 fold change (entinostat) | log2 fold change (vorinostat) | log2 fold change (citarinostat) | log2 fold change (silmitasertib) | log2 fold change [5] | log2 fold change [6]
1 | RPS14 (UniProt P62263) | 0.056 | 0.142 | 0.149 | 0.08 | -0.033 | -0.106 | -0.089 | -0.041 | 0.209 | -0.069
2 | RPS3 (UniProt P23396) | -0.006 | 0.05 | 0.117 | 0.033 | -0.055 | 0.015 | -0.035 | -0.008 | 0.029 | -0.145
3 | SIK3 (UniProt H0Y4E8) | -0.022 | 0.08 | -0.22 | -0.038 | -0.075 | -0.053 | -0.053 | 0.054 |  | -0.098
4 | RDH13 (UniProt Q8NBN7) | -0.038 | -0.049 | -0.064 | -0.055 | -0.032 | 0.002 | 0.029 | -0.013 | -0.029 | -0.02
5 | SAP30 (UniProt O75446) | 0.043 | 0.032 | 0.044 | 0.287 | 0.165 | 0.307 |  | 0.106 | 0.047 | 
6 | REL (UniProt Q04864) | -0.053 | -0.131 | -0.108 | 0.028 | -0.007 | -0.122 | 0.053 | 0.053 | -0.054 | -0.09
7 | SLC19A1 (UniProt P41440) | 0.1 | 0.157 | 0.036 | 0.007 | -0.017 | 0.057 | 0.02 | -0.013 | 0.207 | -0.033
8 | RSRC1 (UniProt Q96IZ7) | -0.019 | 0.162 | -0.005 | -0.013 | -0.04 | 0.022 | 0.049 | -0.275 (active) | -0.029 | -0.123
9 | SAFB2 (UniProt Q14151) | 0.116 | 0.084 | 0.255 | 0.043 | -0.076 | -0.016 | -0.098 | 0.119 | 0.084 | -0.038
10 | SF3B5 (UniProt Q9BWJ5) | 0.081 | 0.043 | -0.034 | 0.038 | 0.116 | -0.004 | -0.016 | 0.016 | -0.127 | 0
11 | SCD (UniProt O00767) | -0.064 | -0.151 | -0.071 | -0.054 | -0.043 | -0.382 (active) | -0.403 (active) | 0.083 | 0.051 | -0.005
12 | RPS27A (UniProt P62979) | 0.024 | 0.16 | 0.286 | 0.177 | -0.047 | -0.007 | -0.211 | 0.05 | 0.064 | -0.06
13 | RRS1 (UniProt Q15050) | 0.06 | 0.143 | 0.233 | 0.211 | -0.087 | -0.063 | -0.081 | 0.291 | 0.438 | -0.107
14 | RPS15 (UniProt P62841) | 0.005 | -0.13 | 0.135 | 0 | -0.068 | 0 | -0.034 | 0.02 | 0.036 | -0.144
15 | RETSAT (UniProt Q6NUM9) | -0.058 | -0.05 | -0.028 | -0.019 | 0.129 | -0.048 | 0.028 | -0.014 | 0.026 | -0.047
16 | RAD51 (UniProt Q06609) | 0.051 | -0.019 | -0.057 | 0.031 | 0.001 | 0.047 | 0.018 | -0.003 | -0.014 | -0.012
17 | RAD50, A0A494C0Y7 | -0.032 | -0.159 | -0.28 | -0.175 | -0.103 | -0.086 | 0.095 | 0.103 |  | -0.279
18 | RUFY3 isoform 3 (UniProt Q7L099) | -0.032 | -0.022 | -0.05 | -0.014 | 0.143 | 0.071 | 0.089 | 0.1 |  | 0.013
19 | SCAMP2 (UniProt H3BUB6) | -0.31 | -0.392 | 0.021 | -0.311 | -0.175 |  | -0.364 | 0.129 | -0.267 | -0.118
20 | RPL31 (UniProt P62899) | 0.042 | 0.099 | 0.26 | 0.075 | -0.079 | -0.012 | -0.09 | 0.048 | 0.104 | -0.12
21 | RNF167 (UniProt Q9H6Y7) | 0.015 | -0.062 | -0.278 | -0.03 | -0.032 | 0.014 |  | 0.095 | -0.028 | 
